# Test results as given in the supplement of paper PMC8728848.
# This excerpt belongs to a sample that is enriched for the strongest signals.
# B1: GALT1 115 D492A (Arabidopsis thaliana), Q8L7F9 (protein)
# chain: DPMRGSHHHHHHGMASMTGGQQMGRDLYDDDDKSRLQKPYITAAASVVVTPNTTLPMEWLRITLPDFMKEARNTQEAISGDDIAVVSGLFVEQNVSKEEREPLLTWNRLESLVDNAQSLVNGVDAIKEAGIVWESLVSAVEAKKLVDVNENQTRKGKEELCPQFLSKMNATEADGSSLKLQIPCGLTQGSSITVIGIPDGLVGSFRIDLTGQPLPGEPDPPIIVHYNVRLLGDKSTEDPVIVQNSWTASQDWGAEERCPKFDPDMNKKVDDLDECNKMVGGEINRTSSTSLQSNTSRGVPVAREASKHEKYFPFKQGFLSVATLRVGTEGMQMTVDGKHITSFAFRDTLEPWLVSEIRITGDFRLISILASGLPTSEESEHVVDLEALKSPTLSPLRPLDLVIGVFSTANNFKRRMAVRRTWMQYDDVRSGRVAVRFFVGLHKSPLVNLELWNEARTYGDVQLMPFVDYYSLISWKTLAICIFGTEVDSAKFIMKTDDAAFVRVDEVLLSLSMTNNTRGLIYGLINSDSQPIRNPDSKWYISYEEWPEEKYPPWAHGPGYIVSRDIAESVGKLFKEGNLKMFKLEDVAMGIWIAELTKHGLEPHYENDGRIISDGCKDGYVVAHYQSPAEMTCLWRKYQETKRSLCCREW
# Tests used:
# Test in all cases: glycan array binding signal (z-score within array); higher = stronger binding
# Conditions in all cases: glycan notation: IUPAC condensed, linker removed
# [1] = target: Fuc(a1-2)Gal(b1-3)GalNAc(b1-3)Gal
# Outline: (§1)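 Glycan array data were curated from 3228 arrays in the Consortium for Functional Glycomics database and kept only where the protein sequence was available. Glycan names were converted to IUPAC-condensed notation, and columns mapping to the same glycan were averaged. The binding signal is a within-array Z-score, averaged across arrays of the same protein sequence at different concentrations or buffers and across linkers. Negative Z-scores can be read as non-binding.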
# [2] = target: Fuc(a1-2)Gal(b1-4)GlcNAc(b1-3)Gal(b1-4)GlcNAc(b1-3)Gal(b1-4)GlcNAc
# Outline: as §1
# [3] = target: Fuc(a1-2)Gal(b1-4)[Fuc(a1-3)]GlcNAc
# Outline: as §1
# [4] = target: Fuc(a1-2)Gal(b1-4)[Fuc(a1-3)]GlcNAc(b1-3)Gal(b1-4)[Fuc(a1-3)]GlcNAc
# Outline: as §1
# [5] = target: Fuc(a1-2)[Gal(a1-3)]Gal(b1-3)GlcNAc
# Outline: as §1
# [6] = target: Fuc(a1-3)[Gal(b1-4)]GlcNAc(b1-2)Man(a1-3)[Fuc(a1-3)[Gal(b1-4)]GlcNAc(b1-2)Man(a1-6)]Man(b1-4)GlcNAc(b1-4)GlcNAc
# Outline: as §1
# [7] = target: Fuc(a1-3)[Neu5Ac(a2-3)]Gal(b1-4)GlcNAc(b1-3)GalNAc
# Outline: as §1
# [8] = target: Gal(b1-3)GalNAc(a1-3)[Fuc(a1-2)]Gal(b1-4)GlcNAc
# Outline: as §1
# [9] = target: Gal(b1-3)[Fuc(a1-4)]GlcNAc(b1-2)Man(a1-3)[Gal(b1-3)[Fuc(a1-4)]GlcNAc(b1-2)Man(a1-6)]Man(b1-4)GlcNAc(b1-4)[Fuc(a1-6)]GlcNAc
# Outline: as §1
# [10] = target: Gal(b1-4)GlcNAc(b1-3)GalNAc
# Outline: as §1
# [11] = target: Gal(b1-4)GlcNAc(b1-6)GalNAc
# Outline: as §1
# [12] = target: Gal3S(b1-3)[Fuc(a1-4)]GlcNAc
# Outline: as §1
# Gal3S(b1-4)GlcNAc = target: Gal3S(b1-4)GlcNAc
# Outline: as §1
# [13] = target: GlcNAc(a1-4)Gal(b1-4)GlcNAc(b1-3)Gal(b1-4)[Fuc(a1-3)]GlcNAc(b1-3)Gal(b1-4)[Fuc(a1-3)]GlcNAc
# Outline: as §1
# [14] = target: GlcNAc(b1-2)Man(a1-3)[GlcNAc(b1-2)Man(a1-6)]Man(b1-4)GlcNAc(b1-4)[Fuc(a1-6)]GlcNAc
# Outline: as §1
# [15] = target: GlcNAc(b1-3)Gal(b1-3)GalNAc
# Outline: as §1
# [16] = target: Man(a1-2)Man(a1-2)Man(a1-3)Man
# Outline: as §1
# Man(a1-3)[Man(a1-6)]Man = target: Man(a1-3)[Man(a1-6)]Man
# Outline: as §1
# [17] = target: Man(a1-3)[Man(a1-6)]Man(a1-6)[Man(a1-2)Man(a1-3)]Man(b1-4)GlcNAc(b1-4)GlcNAc
# Outline: as §1
# [18] = target: Neu5Ac(a2-3)Gal(b1-3)GalNAc(b1-4)[Neu5Ac(a2-3)]Gal(b1-4)Glc
# Outline: as §1
# [19] = target: Neu5Ac(a2-3)Gal(b1-4)GlcNAc(b1-3)GalNAc
# Outline: as §1
# [20] = target: Neu5Ac(a2-3)Gal(b1-4)[Fuc(a1-3)]GlcNAc(b1-3)Gal(b1-4)GlcNAc
# Outline: as §1
# [21] = target: Neu5Ac(a2-3)Gal(b1-4)[Fuc(a1-3)]GlcNAc6S
# Outline: as §1
# [22] = target: Neu5Ac(a2-6)Gal(b1-4)GlcNAc(b1-2)Man(a1-3)[Neu5Ac(a2-6)Gal(b1-4)GlcNAc(b1-2)Man(a1-6)]Man(b1-4)GlcNAc(b1-4)GlcNAc
# Outline: as §1
# [23] = target: Neu5Ac(a2-6)Gal(b1-4)GlcNAc(b1-2)Man(a1-6)[Gal(b1-4)GlcNAc(b1-2)Man(a1-3)]Man(b1-4)GlcNAc(b1-4)GlcNAc
# Outline: as §1
# [24] = target: Neu5Ac(a2-6)Gal(b1-4)GlcNAc(b1-2)Man(a1-6)[Man(a1-3)]Man(b1-4)GlcNAc(b1-4)GlcNAc
# Outline: as §1
# [25] = target: Neu5Ac(a2-6)Gal(b1-4)GlcNAc6S
# Outline: as §1
# Neu5Ac(a2-8)Neu5Ac = target: Neu5Ac(a2-8)Neu5Ac
# Outline: as §1
# [26] = target: Neu5Ac(a2-8)Neu5Ac(a2-3)[GalNAc(b1-4)]Gal(b1-4)Glc
# Outline: as §1
# [27] = target: Neu5Gc(b2-6)Gal(b1-4)GlcNAc
# Outline: as §1
binder,measurement,setting,value
B1,glycan array binding signal (z-score),[1],1.79
same,glycan array binding signal (z-score),[2],6.73
same,glycan array binding signal (z-score),[3],8.05
same,glycan array binding signal (z-score),[4],-0.068
same,glycan array binding signal (z-score),[5],-0.352
same,glycan array binding signal (z-score),[6],-0.034
same,glycan array binding signal (z-score),[7],-0.012
same,glycan array binding signal (z-score),[8],0.06
same,glycan array binding signal (z-score),[9],-0.152
same,glycan array binding signal (z-score),[10],-0.374
same,glycan array binding signal (z-score),[11],-0.406
same,glycan array binding signal (z-score),[12],-0.223
same,glycan array binding signal (z-score),Gal3S(b1-4)GlcNAc,-0.298
same,glycan array binding signal (z-score),[13],2.05
same,glycan array binding signal (z-score),[14],2.9
same,glycan array binding signal (z-score),[15],1.5
same,glycan array binding signal (z-score),[16],0.15
same,glycan array binding signal (z-score),Man(a1-3)[Man(a1-6)]Man,-0.244
same,glycan array binding signal (z-score),[17],0.404
same,glycan array binding signal (z-score),[18],-0.335
same,glycan array binding signal (z-score),[19],-0.152
same,glycan array binding signal (z-score),[20],0.671
same,glycan array binding signal (z-score),[21],-0.172
same,glycan array binding signal (z-score),[22],0.357
same,glycan array binding signal (z-score),[23],-0.362
same,glycan array binding signal (z-score),[24],-0.139
same,glycan array binding signal (z-score),[25],0.087
same,glycan array binding signal (z-score),Neu5Ac(a2-8)Neu5Ac,-0.221
same,glycan array binding signal (z-score),[26],-0.078
same,glycan array binding signal (z-score),[27],0.041
